An excerpt weighted towards active compounds, which were near 3.1% of everything screened.
VDR inhibitor: Inhibitors of the vitamin D receptor (VDR): qHTS; 400,000 compounds, 0.93% hits; Potency, µM, inactives show max response, negative = inhibition, actives largely listed as inhibitors; VDR-SRC2-3 peptide fluorescence polarization, 2 h; Vitamin D3 receptor (Homo sapiens), P11473; note: potency is the fitted concentration of half-maximal effect; % is set by controls: 0 for no effect and ±100 for the full control effect
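After 23 nl compound addition and a short centrifugation, plates sat for 2 hours at ambient temperature; polarization of fluorescence then indicated loss of VDR binding to peptide SRC2-3.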
PLK1 PBD inh: qHTS for Inhibitors of PLK1-PDB (polo-like kinase 1 - polo-box domain): Primary Screen; 360,000 compounds, 2.8% hits; Plk1 PBD binding of FITC phosphopeptide, fluorescence polarization; Serine/threonine-protein kinase PLK1 (Homo sapiens), P53350; Potency, µM, for the others: max response, negative = inhibition, actives largely listed as inhibitors; note: potency is the fitted concentration of half-maximal effect; series mostly up to about 57 µM; % is set by controls: 0 for no effect and ±100 for the full control effect; nearly all actives have a fitted effect of over 65% in size
TSHR antag: Antagonists of the Thyroid Stimulating Hormone Receptor: HTS campaign. Thyrotropin receptor (Homo sapiens), P16473. TSHR-expressing cells, TSH-stimulated cAMP HTRF, 2 h; hits give low values. activity change, negative = inhibition, % at 11.5 µM. AID 504810, 2011. 330,000 compounds, 0.2% hits;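 active = activity change below a set negative limit, meaning inhibition stronger than a set level, cut at about -70% in these data; inconclusive = activity change between two set negative limits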; note: % is set by controls: 0 for no effect and ±100 for the full control effect
Target sequence (P16473 whole entry, looked up): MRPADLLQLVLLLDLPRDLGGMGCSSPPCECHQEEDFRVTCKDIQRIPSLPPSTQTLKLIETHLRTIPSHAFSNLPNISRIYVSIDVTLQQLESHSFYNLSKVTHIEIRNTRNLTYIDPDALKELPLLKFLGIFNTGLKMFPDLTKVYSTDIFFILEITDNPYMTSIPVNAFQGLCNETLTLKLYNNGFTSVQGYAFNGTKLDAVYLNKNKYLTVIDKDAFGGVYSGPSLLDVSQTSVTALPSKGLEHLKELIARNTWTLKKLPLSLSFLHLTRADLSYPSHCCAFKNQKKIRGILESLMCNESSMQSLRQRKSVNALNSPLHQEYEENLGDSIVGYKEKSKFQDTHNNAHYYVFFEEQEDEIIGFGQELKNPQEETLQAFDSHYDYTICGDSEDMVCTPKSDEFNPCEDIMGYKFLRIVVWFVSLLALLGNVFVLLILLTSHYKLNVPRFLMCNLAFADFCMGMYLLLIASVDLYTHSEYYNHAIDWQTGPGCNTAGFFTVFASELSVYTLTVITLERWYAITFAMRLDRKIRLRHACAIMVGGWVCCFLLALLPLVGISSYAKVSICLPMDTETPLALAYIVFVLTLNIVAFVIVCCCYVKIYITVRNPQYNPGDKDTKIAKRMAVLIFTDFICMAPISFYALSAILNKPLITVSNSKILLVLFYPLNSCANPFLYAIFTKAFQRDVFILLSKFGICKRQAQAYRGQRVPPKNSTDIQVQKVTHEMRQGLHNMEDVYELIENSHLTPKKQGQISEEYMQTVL
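TSHR-expressing cells were treated with compounds, then stimulated with TSH at EC80 (4nM final) for 2 hours at 37 deg C. Cellular cAMP was measured by HTRF competition between lysate cAMP and cAMP-d2 for a cryptate-labelled anti-cAMP antibody.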
Vif-APOBEC3F blk: qHTS for Inhibitors of Vif-A3F Interactions: qHTS; HeLa A3F-eYFP + Vif (tagged APOBEC3F with the HIV-1 protein that degrades it), YFP fluorescence increase; Potency, µM (titrated, usually from 46.1 µM), without a hit: at the highest dose activity, negative = active; 390,000 compounds, 0.2% hits; AID 602313, 2012; note: potency is the fitted concentration of half-maximal effect; % of control where 0% means no effect; nearly all actives have a fitted effect of over 65% in size
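HeLa cells stably expressing A3F-eYFP plus Vif, plated and incubated overnight at 37 deg C, then exposed to compounds overnight at 37 deg C. Blocked degradation read as raised yellow fluorescence (Ex 488/Em 500-530).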
Vif-APOBEC3G blk: qHTS for Inhibitors of Vif-A3G Interactions: qHTS; DNA dC->dU-editing enzyme APOBEC-3G (Homo sapiens), Q9HC16; Potency, µM (top dose mostly 46.1 µM), without a hit: at the highest dose activity, negative = active, actives largely listed as inhibitors; HeLa A3G-eYFP + Vif (tagged APOBEC3G with the HIV-1 protein that degrades it), YFP fluorescence, overnight; 410,000 compounds, 0.076% hits; note: potency is the fitted concentration of half-maximal effect; % is set by controls: 0 for no effect and ±100 for the full control effect; nearly all actives have a fitted effect of over 60% in size
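HeLa cells stably expressing Vif and C-terminally eYFP-tagged A3G, seeded overnight at 37 deg C, then exposed to compound by pintool overnight at 37 deg C. Rise in yellow fluorescence (Ex 488/Em 500-530, Acumen) marks blocked Vif-driven A3G degradation.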
* marks the source's active call; other numbers are inactive results; ? = inconclusive; / = no result shown. Unless noted, calls come from the whole dose curve; as a rule, active = well fitted curve in the direction sought with a large enough effect; inconclusive = small, poorly fitted or top-dose-only effect, or another doubt; inactive = no such curve, though single readings can be large; an effect the other way counts as inactive or inconclusive.

SMILES	VDR inhibitor	PLK1 PBD inh	TSHR antag	Vif-APOBEC3F blk	Vif-APOBEC3G blk
C=CCn1c(SCC)nc2sc3c(c2c1=O)CCc1ccccc1-3	-9%	-10%	-14	1%	5%
Cc1ccc(NC(=O)CN2C(=O)CCn3nc(-c4cccn4C)cc32)cc1	11%	/	/	5%	-4%
CCn1cc(C(=O)OCC(=O)c2cc(C)n(-c3ccccc3F)c2C)c(=O)c2ccc(C)nc21	?	27µM*	-2	-7%	-1%
Fc1ccc(COc2ccc3ccccc3c2CNc2nn[nH]n2)cc1	14%	-5%	0	-1%	13µM*
COc1ccc(CC(=O)N2CCN(C(=O)Cc3ccc(OC)c(OC)c3)CC2)cc1OC	/	3%	/	-3%	-4%
O=C(O)c1ccccc1Nc1cc(Cl)c2nonc2c1[N+](=O)[O-]	35µM*	7.5µM*	-12	-2%	-3%
Cc1ccc(-n2c(SCC(=O)Nc3ccc4c(c3)OCCO4)nc3c([nH]c4ccccc43)c2=O)cc1	0%	/	/	0%	-4%
O=C(NC1CCN(C(=O)NCc2ccccc2)CC1)c1ccccc1	5%	-6%	5	1%	-1%
CN(C)c1nc(-c2cn(CCC#N)c3ccccc23)cs1	-19%	27µM*	0	-5%	0%
Cc1ccc(C)c(OCC(=O)Nc2ccccc2C(=O)NC2CC2)c1	89µM*	3%	5	0%	3%
Cc1cnc(CNc2ccnc(-c3cccnc3)n2)cn1	-3%	/	/	/	/
Cc1cc(OCC(=O)NCCO)ccc1Cl	0%	-12%	4	-5%	2%
COCCCNC(=O)c1ccc(C(=O)NCCCOC)cc1	-7%	-2%	4	0%	-3%
CN(C)c1ccc(C(=S)N2CCCCCC2)cc1	2%	?	-6	-8%	2%
Cc1ccc(OCc2cc(C(=O)N3CCN(CC(=O)NC(C)C)CC3)no2)cn1	-17%	27µM*	-2	-2%	0%
Cc1[nH][nH]c(=O)c1C(c1c(C)[nH][nH]c1=O)c1cn(Cc2cccc3ccccc23)c2ccccc12	-21%	7.5µM*	-1	?	?
COc1ccc(CNC(=S)Nc2ccccc2C)cc1	-24%	17µM*	9	-4%	2%
COc1ccc(OC)c(NS(=O)(=O)c2ccc(NC(C)=O)cc2)c1	9%	-4%	6	-5%	?
CSc1cnn(-c2ccccc2)c(=O)c1SC	7%	?	20	-15%	1%
CCNc1ccc(C(=O)O)cc1N	79µM*	-3%	0	2%	-3%
COc1ccc(C2c3c(oc4ccc(F)cc4c3=O)C(=O)N2Cc2ccc3c(c2)OCO3)cc1 (configuration not stated)	15%	/	/	3%	4%
O=C(Nc1ccccc1N1CCCCC1)c1ccc(-c2ccc(Cl)cc2)o1	-18%	27µM*	-11	16%	?
Oc1cccc(C=Nc2cccc3ccccc23)c1O	28µM*	-11%	-16	?	?
CN1C(=O)C(CC(=O)NC2CCCCC2)SC1=Nc1ccccc1 (configuration not stated)	-22%	30µM*	18	-9%	0%
O=C1CCN2C=Nc3cccc4ccc1c2c34	-16%	3.8µM*	-7	?	9%
SMILES	VDR inhibitor	PLK1 PBD inh	TSHR antag	Vif-APOBEC3F blk	Vif-APOBEC3G blk
CCOC(=O)c1c(NC(=S)NNS(=O)(=O)c2ccc(Br)cc2)sc2c1CCCCC2	?	27µM*	12	-4%	1%
O=C(C=Cc1ccc2c(c1)OCO2)C=Cc1ccc2c(c1)OCO2	/	-4%	/	?	0%
COc1cc2c(NC3CCN(C(C)C)CC3)nc(N3CCCN(C)CC3)nc2cc1OCCOCCN(C)C	/	/	/	/	1%
N#Cc1ccccc1OCC(O)CNCCNC(=O)Nc1ccccc1 (configuration not stated)	11%	/	/	/	/
COc1cc2[nH]c(C(=O)Nc3ccc(F)cc3)cc2c(OC)c1OC	/	/	-78*	/	/
CCSc1nc(-c2cccs2)nc2ccccc12	-7%	24µM*	-10	-14%	0%
O=C(C[n+]1cccc2cccc(O)c21)c1ccc(Br)cc1	/	/	/	/	1%
CCC(CC)NCc1ccc2c(c1)c1ccccc1n2CC	?	21µM*	27	0%	0%
CC(C)Cn1nnnc1S(=O)(=O)CCc1ccccc1	6%	/	/	/	/
O=C(C[n+]1ccnc2ccccc21)c1ccc(Br)cc1	/	/	/	/	-1%
CCOC(=O)c1csc(NC(=O)CSc2nnnn2-c2ccc(OC)cc2)n1	1%	4%	-5	0%	-3%
CCc1ccccc1NC(=O)Cn1c(=O)n(Cc2ccccc2)c(=O)c2c(C)c(C(=O)N(C)C)sc21	3%	/	/	1%	-2%
CC(C)(C)c1ccc(S(=O)(=O)/N=C2\C=C(NS(=O)(=O)c3ccccc3)C(=O)c3ccccc32)cc1	?	13µM*	-14	3%	0%
CCN(Cc1ccncc1)S(=O)(=O)c1ccc(C(C)=O)cc1	?	19µM*	-2	-2%	2%
O=C(NC1c2ccccc2-c2ccccc21)c1ccccc1	-22%	27µM*	-11	1%	4%
Cc1ccc(NS(=O)(=O)c2ccc(OCC(=O)NCC3CCCO3)cc2)cc1 (configuration not stated)	-5%	30µM*	6	-9%	-4%
CC(=O)c1ccc(N2CCN(C(=O)c3ccco3)CC2)c(F)c1	6%	19µM*	10	-1%	0%
OCc1ccccc1N=c1ssnc1Cl	/	/	-6	/	/
COCCN(CC(=O)NCC1CCCO1)C(=O)CCC(=O)Nc1ccccn1 (configuration not stated)	35µM*	4.7µM*	8	-1%	0%
CCOc1cc(CNC)ccc1OCC(=O)NC(C)(C)C	-5%	-10%	9	3%	0%
COc1cc(-c2[nH]nc3c2C(c2ccco2)C(C#N)=C(N)O3)cc(OC)c1OC (configuration not stated)	-3%	30µM*	-23	-22%	1%
Cc1cc(N2CCN(c3ccc([N+](=O)[O-])c4cccnc34)CC2)c2ccccc2n1	-28%	11%	-7	3.5µM*	?
Cc1ccc(S(=O)(=O)N2[C@@H](c3cccc(Cl)c3)C(C(=O)O)=CC[C@H]2c2ccc(Cl)cc2)cc1	-19%	27µM*	-11	-11%	-20%
